# Laboratory results: PubChem BioAssay AID1159580 (chemical genetic matrix, 2015)
# In all, about 5,500 compounds went through this assay and about 2,000 (36%) were called active. Roughly 18% stayed inconclusive and do not appear here. The list shows a part of the results. Values without a mark were called inactive. Rule as the data show it: active = normalized growth mostly below about 0.91 (no sharp cut-off); inconclusive = no clear call, values can overlap the other calls; inactive = mostly above about 0.92.
# Assay: chemical genetic growth profiling, strain panel (AID 1159580);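 also: tested at 20 µM; growth read once vehicle control cultures reached saturation at 30 °C; 1 = growth at the plate median or of vehicle wells; lower values mean less growth of the strain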
# Details: growth OD
# [1] = S. cerevisiae deletion strains, locus YDL101C, strain DUN1, active compounds read low
# [2] = S. cerevisiae deletion strains, locus YHR030C, strain SLT2, active compounds read low
# [3] = S. cerevisiae deletion strains, locus YAL013W, strain DEP1, active compounds read low
# [4] = S. cerevisiae deletion strains, locus YBR229C, strain ROT2, active compounds read low
# [5] = S. cerevisiae deletion strains, locus YDR150W, strain NUM1, active compounds read low
# [6] = S. cerevisiae deletion strains, locus YEL061C, strain CIN8, active compounds read low
# [7] = S. cerevisiae deletion strains, locus YGR078C, strain PAC10, active compounds read low
# [8] = S. cerevisiae deletion strains, locus YGR229C, strain SMI1, active compounds read low
# [9] = S. cerevisiae deletion strains, locus YHR087W, strain rtc3, active compounds read low
# [10] = S. cerevisiae deletion strains, locus YJL187C, strain SWE1, active compounds read low
# [11] = S. cerevisiae deletion strains, locus YJR043C, strain POL32, active compounds read low
# [12] = S. cerevisiae deletion strains, locus YJR075W, strain HOC1, active compounds read low
# [13] = S. cerevisiae deletion strains, locus YLR039C, strain RIC1, active compounds read low
# [14] = S. cerevisiae deletion strains, locus YLR058C, strain SHM2 (second series), active compounds read low
# [15] = S. cerevisiae deletion strains, locus YLR085C, strain ARP6, active compounds read low
# [16] = S. cerevisiae deletion strains, locus YLR262C, strain YPT6, active compounds read low
# [17] = S. cerevisiae deletion strains, locus YML094W, strain GIM5, active compounds read low
# [18] = S. cerevisiae deletion strains, locus YMR219W, strain ESC1, active compounds read low
# [19] = S. cerevisiae deletion strains, locus YMR263W, strain SAP30, active compounds read low
# [20] = S. cerevisiae deletion strains, locus YMR307W, strain GAS1, active compounds read low
# [21] = S. cerevisiae deletion strains, locus YNL153C, strain GIM3, active compounds read low
# [22] = S. cerevisiae deletion strains, locus YNL298W, strain CLA4 (second series), active compounds read low
# [23] = S. cerevisiae deletion strains, locus YNL322C, strain KRE1, active compounds read low
# [24] = S. cerevisiae deletion strains, locus YNR030W, strain Alg12, active compounds read low
# [25] = S. cerevisiae deletion strains, locus YOL006C, strain TOP1, active compounds read low
# [26] = S. cerevisiae deletion strains, locus YPL055C, strain LGE1, active compounds read low
# [27] = S. cerevisiae deletion strains, locus YPL241C, strain CIN2, active compounds read low
# [28] = S. cerevisiae deletion strains, locus YPR135W, strain CTF4, active compounds read low
smiles,measurement,setting,value
CCC(C)Cn1c(Sc2ncc([N+](=O)[O-])s2)n[nH]c1=O (stereo not given),normalized growth,"S. cerevisiae deletion strains, locus YAR019C, strain CDC15, active compounds read low",0.853 (active)
same,normalized growth,"S. cerevisiae deletion strains, locus YBL105C, strain PKC1, active compounds read low",0.893 (active)
same,normalized growth,"S. cerevisiae deletion strains, locus YBR135W, strain CKS1, active compounds read low",0.867 (active)
same,normalized growth,"S. cerevisiae deletion strains, locus YBR136W, strain MEC1, active compounds read low",0.888 (active)
same,normalized growth,"S. cerevisiae deletion strains, locus YBR160W, strain CDC28, active compounds read low",0.894 (active)
same,normalized growth,"S. cerevisiae deletion strains, locus YDL017W, strain CDC7, active compounds read low",0.895 (active)
same,normalized growth,"S. cerevisiae deletion strains, locus YDL028C, strain MPS1, active compounds read low",0.895
same,normalized growth,[1],0.932
same,normalized growth,"S. cerevisiae deletion strains, locus YDL108W, strain KIN28, active compounds read low",0.878 (active)
same,normalized growth,"S. cerevisiae deletion strains, locus YDL132W, strain cdc53, active compounds read low",0.849 (active)
same,normalized growth,"S. cerevisiae deletion strains, locus YDL214C, strain PRR2, active compounds read low",0.794
same,normalized growth,"S. cerevisiae deletion strains, locus YDR052C, strain DBF4, active compounds read low",0.93
same,normalized growth,"S. cerevisiae deletion strains, locus YDR054C, strain cdc34, active compounds read low",0.825 (active)
same,normalized growth,"S. cerevisiae deletion strains, locus YDR226W, strain ADK1, active compounds read low",0.884 (active)
same,normalized growth,"S. cerevisiae deletion strains, locus YDR477W, strain SNF1, active compounds read low",0.711
same,normalized growth,"S. cerevisiae deletion strains, locus YER123W, strain YCK3, active compounds read low",0.649
same,normalized growth,"S. cerevisiae deletion strains, locus YER133W, strain GLC7, active compounds read low",0.69 (active)
same,normalized growth,"S. cerevisiae deletion strains, locus YFL009W, strain cdc4, active compounds read low",0.844 (active)
same,normalized growth,"S. cerevisiae deletion strains, locus YFL029C, strain CAK1, active compounds read low",0.848 (active)
same,normalized growth,"S. cerevisiae deletion strains, locus YFR003C, strain YPI1, active compounds read low",0.901 (active)
same,normalized growth,"S. cerevisiae deletion strains, locus YFR019W, strain FAB1, active compounds read low",0.838
same,normalized growth,"S. cerevisiae deletion strains, locus YFR028C, strain CDC14, active compounds read low",0.888 (active)
same,normalized growth,"S. cerevisiae deletion strains, locus YGR040W, strain KSS1, active compounds read low",0.751
same,normalized growth,"S. cerevisiae deletion strains, locus YGR052W, strain FMP48, active compounds read low",0.776
same,normalized growth,"S. cerevisiae deletion strains, locus YGR092W, strain DBF2, active compounds read low",0.469 (active)
same,normalized growth,[2],0.772 (active)
same,normalized growth,"S. cerevisiae deletion strains, locus YHR079C, strain IRE1, active compounds read low",0.657
same,normalized growth,"S. cerevisiae deletion strains, locus YHR082C, strain KSP1, active compounds read low",0.926
same,normalized growth,"S. cerevisiae deletion strains, locus YHR205W, strain SCH9, active compounds read low",0.806
same,normalized growth,"S. cerevisiae deletion strains, locus YIL147C, strain SLN1, active compounds read low",0.896
same,normalized growth,"S. cerevisiae deletion strains, locus YJL095W, strain BCK1, active compounds read low",0.651
same,normalized growth,"S. cerevisiae deletion strains, locus YJL128C, strain PBS2, active compounds read low",0.938
same,normalized growth,"S. cerevisiae deletion strains, locus YJL157C, strain FAR1, active compounds read low",0.763
same,normalized growth,"S. cerevisiae deletion strains, locus YJR016C, strain ILV3, active compounds read low",0.877 (active)
same,normalized growth,"S. cerevisiae deletion strains, locus YJR066W, strain TOR1 (second series), active compounds read low",0.492 (active)
same,normalized growth,"S. cerevisiae deletion strains, locus YJR066W, strain TOR1, active compounds read low",0.778
same,normalized growth,"S. cerevisiae deletion strains, locus YKL048C, strain ELM1, active compounds read low",0.963
same,normalized growth,"S. cerevisiae deletion strains, locus YKL067W, strain YNK1, active compounds read low",0.792
same,normalized growth,"S. cerevisiae deletion strains, locus YKL101W, strain HSL1, active compounds read low",0.838
same,normalized growth,"S. cerevisiae deletion strains, locus YKL193C, strain SDS22, active compounds read low",0.849 (active)
same,normalized growth,"S. cerevisiae deletion strains, locus YKL203C, strain TOR2, active compounds read low",0.795
same,normalized growth,"S. cerevisiae deletion strains, locus YLR113W, strain HOG1, active compounds read low",0.598 (active)
same,normalized growth,"S. cerevisiae deletion strains, locus YLR133W, strain CKI1, active compounds read low",0.805
same,normalized growth,"S. cerevisiae deletion strains, locus YLR403W, strain SFP1, active compounds read low",0.56 (active)
same,normalized growth,"S. cerevisiae deletion strains, locus YML070W, strain DAK1, active compounds read low",0.759
same,normalized growth,"S. cerevisiae deletion strains, locus YMR001C, strain CDC5, active compounds read low",0.88 (active)
same,normalized growth,"S. cerevisiae deletion strains, locus YMR205C, strain PFK2 (second series), active compounds read low",0.844
same,normalized growth,"S. cerevisiae deletion strains, locus YMR277W, strain FCP1, active compounds read low",0.846 (active)
same,normalized growth,"S. cerevisiae deletion strains, locus YNL006W, strain LST8, active compounds read low",0.894 (active)
same,normalized growth,"S. cerevisiae deletion strains, locus YNL020C, strain ARK1, active compounds read low",0.826
same,normalized growth,"S. cerevisiae deletion strains, locus YNL161W, strain CBK1, active compounds read low",0.875 (active)
same,normalized growth,"S. cerevisiae deletion strains, locus YNL183C, strain NPR1, active compounds read low",0.652
same,normalized growth,"S. cerevisiae deletion strains, locus YNL207W, strain RIO2, active compounds read low",0.867 (active)
same,normalized growth,"S. cerevisiae deletion strains, locus YNL222W, strain SSU72, active compounds read low",0.865 (active)
same,normalized growth,"S. cerevisiae deletion strains, locus YNL307C, strain MCK1 (second series), active compounds read low",0.714
same,normalized growth,"S. cerevisiae deletion strains, locus YOL078W, strain AVO1, active compounds read low",0.856 (active)
same,normalized growth,"S. cerevisiae deletion strains, locus YOL136C, strain PFK27, active compounds read low",0.766
same,normalized growth,"S. cerevisiae deletion strains, locus YOR061W, strain CKA2, active compounds read low",0.85
same,normalized growth,"S. cerevisiae deletion strains, locus YOR119C, strain RIO1, active compounds read low",0.735
same,normalized growth,"S. cerevisiae deletion strains, locus YOR231W, strain MKK1, active compounds read low",0.722
same,normalized growth,"S. cerevisiae deletion strains, locus YOR329C, strain SCD5, active compounds read low",0.908
same,normalized growth,"S. cerevisiae deletion strains, locus YPL031C, strain PHO85, active compounds read low",0.674
same,normalized growth,"S. cerevisiae deletion strains, locus YPL153C, strain RAD53, active compounds read low",0.657 (active)
same,normalized growth,"S. cerevisiae deletion strains, locus YPL204W, strain HRR25, active compounds read low",0.683
same,normalized growth,"S. cerevisiae deletion strains, locus YPL209C, strain IPL1, active compounds read low",0.891 (active)
same,normalized growth,"S. cerevisiae deletion strains, locus YPL256C, strain CLN2, active compounds read low",0.695 (active)
same,normalized growth,"S. cerevisiae deletion strains, locus YPR025C, strain CCL1, active compounds read low",0.888 (active)
same,normalized growth,"S. cerevisiae deletion strains, locus YPR106W, strain ISR1, active compounds read low",0.943
same,normalized growth,"S. cerevisiae deletion strains, locus YPR111W, strain DBF20, active compounds read low",0.938
same,normalized growth,"S. cerevisiae deletion strains, strain NNK1, active compounds read low",0.932
same,normalized growth,"S. cerevisiae deletion strains, strain TSCII, active compounds read low",0.85 (active)
C=CCn1c(Sc2ncc([N+](=O)[O-])s2)n[nH]c1=O,normalized growth,[3],0.926 (active)
same,normalized growth,[4],0.913 (active)
same,normalized growth,[1],0.932
same,normalized growth,[5],0.929
same,normalized growth,[6],0.858 (active)
same,normalized growth,[7],0.944
same,normalized growth,[8],0.984
same,normalized growth,[2],0.775
same,normalized growth,[9],0.968
same,normalized growth,[10],0.948
same,normalized growth,[11],0.968
same,normalized growth,[12],1
same,normalized growth,[13],0.8
same,normalized growth,[14],0.962
same,normalized growth,[15],0.359 (active)
same,normalized growth,[16],0.992
same,normalized growth,[17],0.813 (active)
same,normalized growth,[18],0.975
same,normalized growth,[19],0.938
same,normalized growth,[20],0.973
same,normalized growth,[21],0.815 (active)
same,normalized growth,[22],0.675 (active)
same,normalized growth,[23],0.996
same,normalized growth,[24],0.833 (active)
same,normalized growth,[25],0.219 (active)
same,normalized growth,[26],0.829
same,normalized growth,[27],0.582 (active)
same,normalized growth,[28],0.488 (active)
same,normalized growth,"S. cerevisiae strains, strain wild type, active compounds read low",0.893 (active)
N#CC(C#N)=Cc1ccc([N+](=O)[O-])c(O)c1,normalized growth,"S. cerevisiae deletion strains, locus YAL040C, strain CLN3, active compounds read low",1.04
same,normalized growth,"S. cerevisiae deletion strains, locus YCL061C, strain MRC1 (second series), active compounds read low",0.991
same,normalized growth,"S. cerevisiae deletion strains, locus YDR363W, strain ESC2, active compounds read low",0.968
same,normalized growth,"S. cerevisiae deletion strains, locus YER002W, strain NOP16, active compounds read low",0.956
same,normalized growth,[20],1.01
same,normalized growth,"S. cerevisiae deletion strains, locus YNL128W, strain TEP1, active compounds read low",0.966
same,normalized growth,"S. cerevisiae deletion strains, locus YNL175C, strain NOP13, active compounds read low",0.953
same,normalized growth,"S. cerevisiae deletion strains, locus YNL197C, strain WHI3, active compounds read low",0.955
same,normalized growth,"S. cerevisiae deletion strains, locus YNL224C, strain SQS1, active compounds read low",0.988
same,normalized growth,"S. cerevisiae deletion strains, locus YOR083W, strain WHI5 (second series), active compounds read low",0.992
same,normalized growth,[27],0.988
N#Cc1ccc([N+](=O)[O-])s1,normalized growth,[3],0.726 (active)
same,normalized growth,[4],0.446 (active)
same,normalized growth,[1],0.201 (active)
same,normalized growth,"S. cerevisiae deletion strains, locus YDL134C, strain PPH21, active compounds read low",0.0493 (active)
same,normalized growth,[5],0.681 (active)
same,normalized growth,[6],0.194 (active)
same,normalized growth,[7],0.385 (active)
same,normalized growth,[8],0.992
same,normalized growth,[2],0.0826 (active)
same,normalized growth,[9],0.379 (active)
same,normalized growth,[10],0.261 (active)
same,normalized growth,[11],0.564 (active)
same,normalized growth,[12],0.198 (active)
same,normalized growth,"S. cerevisiae deletion strains, locus YKL190W, strain CNB1, active compounds read low",0.0802 (active)
same,normalized growth,[13],0.346 (active)
same,normalized growth,[14],0.461 (active)
same,normalized growth,[15],0.121 (active)
same,normalized growth,[16],0.588 (active)
same,normalized growth,[17],0.271 (active)
same,normalized growth,[18],0.7 (active)
same,normalized growth,[19],0.46 (active)
same,normalized growth,[21],0.382 (active)
same,normalized growth,[22],0.105 (active)
same,normalized growth,[23],1.01
same,normalized growth,[24],0.096 (active)
same,normalized growth,[25],0.115 (active)
same,normalized growth,[26],0.547 (active)
same,normalized growth,[27],0.0815 (active)
same,normalized growth,[28],0.186 (active)
